Some test systems named below: NCI-H23 lung; NCI-H226 lung; NCI-H322M lung; HOP-62 NSCLC; NCI-H460 lung; HOP-92 NSCLC; NCI-H522 lung; A549/ATCC NSCLC; 786-0 renal; COLO 205 colon; DU-145 prostate; K-562 leukemia; MALME-3M melanoma; MDA-MB-231 breast; SF-268 CNS; SF-295 CNS; SF-539 CNS; UACC-257 melanoma; M14 melanoma; RXF 393 renal.
Experiment in all cases: NCI-60 one-dose screen, 48 h (100 = growth as untreated, 0 = no growth, -100 = all killed)
Holding throughout (conditions): 10 µM unless noted

From PubChem BioAssay (NCI) come the findings set out here.

About 83,000 compounds went through this panel and 20% of them were active in at least one assay; those are over-represented in the sample as a whole.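 Step 1: grow cells in 96-well plates. Step 2: add test compound at a single concentration. Step 3: incubate 48 h. Step 4: record percent growth.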 Unmarked numbers belong to inactive results. Activity calls are given as the source filed them. How the source made its calls: active means growth percent below 10; inactive means the rest.

Regarding `CC(NCCC(c1ccccc1)c1ccccc1)c1ccccc1` (configuration not stated), the growth in the assay on NCI-H23 lung was 82%; with NCI-H226 lung it was 87.6%; with NCI-H322M lung, 69.8%; in the assay with HOP-62 NSCLC it was 97.8%; in the assay on NCI-H460 lung, 11.6%; in the assay on HOP-92 NSCLC, 43.3%. Moreover, the growth in the assay with NCI-H522 lung is 74.8%; in the assay with A549/ATCC NSCLC it was 80.7%; in the assay with 786-0 renal it was 73.4%; in the assay with COLO 205 colon, -54.9% (active); with DU-145 prostate, 89.1%; in the assay with K-562 leukemia it was -44% (active). Moreover, the growth in the assay with MALME-3M melanoma was 74.1%; in the assay with MDA-MB-231 breast it was 83.8%; in the assay on SF-268 CNS, 89.2%; in the assay with SF-295 CNS, 62.2%; with SF-539 CNS, 94.7%; in the assay on UACC-257 melanoma, 64.4%. Besides, in the assay on M14 melanoma, the growth was 71.8%.
For `COc1ccc(-c2cc3ccc(N(C)C)cc3nc2N)c(F)c1`, the growth with NCI-H23 lung was 19%; with NCI-H226 lung it was 48.2%; in the assay with NCI-H322M lung, 66.9%; in the assay on HOP-62 NSCLC it was 40.3%; in the assay with NCI-H460 lung, 31.9%; in the assay with HOP-92 NSCLC, 19%. The growth in the assay on NCI-H522 lung was 31%; in the assay with A549/ATCC NSCLC, 40.8%; in the assay with 786-0 renal, 48.3%; in the assay with COLO 205 colon it was 12.2%; with DU-145 prostate it was 56.1%; with MALME-3M melanoma it was 25.3%. The growth in the assay with MDA-MB-231 breast was 48.5%; in the assay on RXF 393 renal it was 32.4%; with SF-268 CNS, 56.5%; in the assay on SF-295 CNS, 25.4%; in the assay on SF-539 CNS it was 49.1%; in the assay with UACC-257 melanoma it was 23.3%. Besides, the growth in the assay with M14 melanoma is -60.5% (active).
Take `CN(C)c1ccc2cc(-c3nc4ccccc4s3)c(N)nc2c1`: the growth in the assay with NCI-H23 lung was 50.8%; in the assay with NCI-H226 lung it was 119%; in the assay with NCI-H322M lung, 49.8%; in the assay on HOP-62 NSCLC it was 40.3%; with NCI-H460 lung, 19.6%; in the assay on HOP-92 NSCLC it was 85.1%. The growth in the assay on NCI-H522 lung was 17%; in the assay with A549/ATCC NSCLC it was 28.3%; in the assay with 786-0 renal, 35.3%; in the assay on COLO 205 colon, 84.1%; in the assay with DU-145 prostate it was 40.8%; with MALME-3M melanoma, 83.4%. Besides, the growth was 70.7% with MDA-MB-231 breast; 83.5% in the assay on RXF 393 renal; 58.7% in the assay with SF-268 CNS; 22.3% with SF-295 CNS; 34% with SF-539 CNS; 93.9% in the assay on UACC-257 melanoma. Moreover, in the assay on M14 melanoma, the growth is 50.9%.
In the case of `O=C1CN(CCN2CC(=O)NC(=O)C2)CC(=O)N1`, the growth in the assay with NCI-H23 lung was 95.9%; in the assay with NCI-H226 lung, 94.7%; with NCI-H322M lung, 84.3%; with HOP-62 NSCLC it was 93.4%; in the assay on NCI-H460 lung it was 117%; with HOP-92 NSCLC, 72.3%. The growth was 97.1% in the assay with NCI-H522 lung; 101% with A549/ATCC NSCLC; 97.1% in the assay with 786-0 renal; 118% in the assay with COLO 205 colon; 90.7% in the assay with DU-145 prostate; 106% with K-562 leukemia. Also, the growth with MALME-3M melanoma was 94.5%; with MDA-MB-231 breast, 102%; in the assay on SF-268 CNS, 108%; with SF-295 CNS, 85.9%; in the assay on SF-539 CNS, 118%; with UACC-257 melanoma, 104%. Further, the growth in the assay with M14 melanoma was 94.8%.
With `N#CC1=C(N)Oc2c(ccc3ccccc23)C1c1cc(=O)oc2ccc(Cl)cc12` (configuration not stated), the growth in the assay with NCI-H23 lung is 32.9%; in the assay on NCI-H226 lung, 98.3%; in the assay with NCI-H322M lung it was 44.2%; in the assay on HOP-62 NSCLC, 33.3%; with NCI-H460 lung, 8.96% (active); in the assay on HOP-92 NSCLC, 87.5%. Moreover, the growth in the assay with NCI-H522 lung is 5.22% (active); in the assay on A549/ATCC NSCLC it was 26.6%; in the assay with 786-0 renal it was 29.4%; in the assay on COLO 205 colon, -16.4% (active); in the assay on DU-145 prostate it was 19.4%; with MALME-3M melanoma it was 77.8%. Moreover, the growth in the assay on MDA-MB-231 breast is 50%; in the assay with RXF 393 renal, 7.4% (active); in the assay with SF-268 CNS, 56.1%; in the assay on SF-295 CNS, 14.1%; in the assay on SF-539 CNS it was 3.16% (active); in the assay on UACC-257 melanoma it was 73.5%. For the same compound, the growth with M14 melanoma was 3.47% (active).
On to `CC(C)(C)OC(=O)N1CCN(CCn2cc(C(F)(F)F)c3c(Cl)ncnc32)CC1`, for which the growth was 44.8% with NCI-H23 lung; 108% in the assay on NCI-H226 lung; 96.2% in the assay with NCI-H322M lung; 88.6% in the assay with HOP-62 NSCLC; 59.3% in the assay with NCI-H460 lung; -23.1% (active) in the assay on HOP-92 NSCLC. Moreover, the growth with NCI-H522 lung is -2.6% (active); in the assay with A549/ATCC NSCLC, 96%; in the assay on 786-0 renal, 107%; in the assay with COLO 205 colon, 102%; in the assay with DU-145 prostate, 39.8%; in the assay on MALME-3M melanoma, 112%. The growth with MDA-MB-231 breast is 57.9%; in the assay on RXF 393 renal, 47%; with SF-268 CNS, 69.5%; in the assay on SF-295 CNS, 99.6%; in the assay on SF-539 CNS it was 97.3%; in the assay with UACC-257 melanoma, 85.4%. Besides, in the assay on M14 melanoma, the growth was 14%.
As to `CCCCCn1ncc(-c2c(O)c(O)cc3c(O)c(-c4c(C)cc5c(-c6cnn(CCCCC)n6)c(O)c(O)cc5c4O)c(C)cc23)n1`, the growth was -15.1% (active) in the assay with NCI-H23 lung; -3.01% (active) in the assay on NCI-H226 lung; 33.7% in the assay on NCI-H322M lung; 4.15% (active) in the assay with HOP-62 NSCLC; -3.01% (active) with NCI-H460 lung; -23.8% (active) with HOP-92 NSCLC. Moreover, the growth with NCI-H522 lung was -56.2% (active); in the assay with A549/ATCC NSCLC, 6.6% (active); with 786-0 renal it was -10.2% (active); in the assay on COLO 205 colon it was -6.73% (active); in the assay on DU-145 prostate, 22.9%; with MALME-3M melanoma, 27%. Moreover, the growth in the assay with MDA-MB-231 breast was 32.9%; in the assay with RXF 393 renal, -4.68% (active); with SF-268 CNS, 5.18% (active); with SF-295 CNS, 10%; in the assay on SF-539 CNS, 3.31% (active); with UACC-257 melanoma, 16.2%. Besides, the growth in the assay on M14 melanoma is -20.8% (active).
Consider `COc1ccc(C2CC(c3cc(Cl)c(C)cc3OC)=NN2c2ccc(S(N)(=O)=O)cc2)cc1OC` (configuration not stated), for which the growth in the assay on NCI-H23 lung was 75.8%; in the assay with NCI-H226 lung, 81.3%; in the assay with NCI-H322M lung, 104%; in the assay on HOP-62 NSCLC it was 87.8%; in the assay on NCI-H460 lung, 89.8%; with HOP-92 NSCLC, 101%. In addition, the growth was 74.3% in the assay on NCI-H522 lung; 73.2% in the assay with A549/ATCC NSCLC; 92.3% in the assay with 786-0 renal; 101% in the assay on COLO 205 colon; 106% with DU-145 prostate; 101% in the assay on MALME-3M melanoma. Also, the growth in the assay on MDA-MB-231 breast was 84.6%; in the assay on RXF 393 renal, 77.7%; in the assay with SF-268 CNS, 90.1%; in the assay on SF-295 CNS, 123%; with SF-539 CNS it was 103%; with UACC-257 melanoma, 87.2%. Also, in the assay with M14 melanoma, the growth was 81.8%.
